# Data reported in the supplement of paper PMC11417369.
# The full ranking holds about 25,000 sequences; the median of “ln(normalized median fluorescence intensity)” is about 6.7, and the highest 2% start at about 10. The full list was thinned out, with the highest values kept by preference.
# Test system: PfHDP1 homeodomain (GST-tagged)
# Assay: gcPBM binding intensity (ln(normalized median fluorescence intensity)); higher = stronger DNA binding
# In short: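 GST-fused DNA-binding domains of P. falciparum, expressed in E. coli, were applied at about 25 μg on average for 1 h to an Agilent 4 × 180k array of primer-extended double-stranded 36-bp intergenic genomic probes and negative controls. Binding intensity is the highest Masliner-normalised natural-log median intensity across replicate spots of either probe orientation, measured with Alexa488 anti-GST antibody and a 488 nm scan.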
row,Sequence,gcPBM binding intensity (ln)
1,GTACATAATTATTATGCACACATATTTTTATGTATT [CACACA_site8132],10.5
2,AAGGGTTGCCTGTGTAGTACATATATATATATATAT [XGTACX_site8555],9.24
3,ATATAATTAAAATGCTCACACACATAAAAAAAAATT [CACACA_site2148],8.58
4,TAATGTAAAATTTAGAGTACATAAAAAATTGGATGA [XGTACX_site7225],6.68
5,TGTTTTTAAAAATATACACACACAGATATTATATAT [CACACA_site8162],6.73
6,TATGAAATATCGTGCACACACGAATAATATAAGAAT [CACACA_site4842],9.21
7,TATATATATATATATATTAATAATTAATATAAAAGA [XGTACX_negctrl_site32],9
8,AAAATGTATTCTCTCATGCACACTTTCTTTAAGGGA [CACACA_site2196],8.5
9,AAAATTTAATATAATGCACACATAAAAAAAAAATCA [CACACA_site7882],10.7
10,ATATTATCCCTATTTGCACACAAGAGTAATTTTTTA [CACACA_site3908],10.4
11,TTTTTAAAAATATACACACACAGATATTATATATAT [CACACA_site786],6.94
12,TTATGAAAATATTTTTTTCGTTTGATGTATATGTTT [CACACA_negctrl_site1556],6.22
13,ATGTTGCACAATGTTACACACACAATATATATCGTT [CACACA_site4833],10.7
14,AAAAAATTAATAAAAACACACAAAAAAAATAAACAA [CACACA_site1907],6.94
15,AGGAACAATATATTTGCACACAAAAAATATATATTT [CACACA_site3316],10.4
16,TATGAATATTGCATGTGTACCTATTATCCTTTTAAA [XGTACX_site4311],6.95
17,TTTATTAATAGACACACACACACACGCAAAATAAAA [CACACA_site6255],7.16
18,AATATAACTTTTTGCACACTTAATTTTTTTTTTTAA [CACACA_site3365],10.6
19,CTTTTTTTTTTTTTTGCACACACATATATAAATATA [CACACA_site3950],10.6
20,CATTAACAAATAAATGCACACATATATATAAATAAT [CACACA_site7892],9.2
21,TTTTATGATAATTTTGCACACACTTAGGAAAAATTA [CACACA_site1556],10.4
22,GATATATAATATAATACACACATTTTATGAATGTAA [CACACA_site24],6.54
23,AAAATATAAATATATTGTACTGTTATATAATAAAAT [XGTACX_site2132],6.41

row,Sequence,gcPBM binding intensity (ln)
1,ATATGTACGCAAGGTGCACACTGGTGCATTAAAAAA [CACACA_site1801],11.5
2,TTTAAATTTTAATATGCACACAAAATGTTATATTAA [CACACA_site8015],9.9
3,AATATTTTAATGCACACACACAAAAAAAAAAAAAAA [CACACA_site7374],10.7
4,TCTTTTAACACATGTGATATTATTTAATAACAATAA [CACACA_negctrl_site339],6.51
5,TACAATAAGGATAAGTGTACATATGTGCATACATAT [XGTACX_site7188],10.6
6,ATTTTACATATTTGCACACATATATTTAAATACATA [CACACA_site4627],10.8
7,ATAATATTTAGGTGTGCACACAAACATACATATATA [CACACA_site9120],10.9
8,TCTTCTTTTTTTTTTTTGTATTATTATAAATATTAT [CACACA_negctrl_site1668],6.53
9,ATCCTTAATATGAACACACAAATATATTGCACATAT [CACACA_site6230],10.9
10,CAGACGCACGTATTTGCACACATTGCCACGTAATTA [CACACA_site3349],10.2
11,CGTATGCACAAATTATGTACTTATATATATATATAT [XGTACX_site2348],10.9
12,ATATAAACACTGAATGCATGCACATATATATATATA [TGCATGCA_site940],9.37
13,AGAAAGAAGATATATACACACAAAAAAAGATATATA [CACACA_site6779],6.75
14,AATATAATATATTGCACACAAAAAGTGAATTATTCT [CACACA_site1684],10.7
15,TACGTAATAATATGCACACAAATAAACTTTATAAAT [CACACA_site3501],9.89
16,GTGCAAAATATTTTTACACACAAATTTTTACAACAG [CACACA_site3357],8.07
17,ATAAATATGTAAAAAACATGCAAAAAATTAAAGACA [TGCATGCA_site912],7.22
18,TTTAAGAATTAACGGGGTACAATTCTTAAATATATA [XGTACX_site669],6.33
19,ATTATATATAAACACACACACATGCATGCACATATA [CACACA_site4237],10.5
20,ATTACACATATAGTAGTGCAATAACTCCAAAAAAAA,9.55
21,TTTTTGTTACCTATTGTGCACTTCATATAAATTAAA,10.9
22,TACAGATATTATTGCACACATATAAAATACCCCCAA [CACACA_site6014],10.4
23,CATACATACATACATACACACACATATATATATATA [CACACA_site8593],9.27

row,Sequence,gcPBM binding intensity (ln)
1,TATCATTGTTCATGCTTGCACTTTTGTTACTGTTCC [GTGCAC_site9425],6.75
2,ATAATATTCGAGTGTGCACACAAACATACATATATA [CACACA_site3396],11.1
3,GAATGTCTAATTTTGATGCACACTTTTGTGCAATTA [CACACA_site2902],11.1
4,AGTAGTCTGGAGAAAAGTACACAGTATCTGGTAACA [XGTACX_site2034],6
5,AATGTGCACACGCGTACACACAAAAAAAGAAAAAAA [CACACA_site7031],10.2
6,TATGTATTTTTATGCACACATGCGTGGCTTATATAA [CACACA_site387],10.5
7,ATCATTTGCATACGCACACACACATAAAAAGAAAAA [CACACA_site355],8.44
8,ATATAAATACGGTGTGCACACACATAATATATATAT [CACACA_site2271],11.1
9,GTTAGGATAGATTAGACATGCACATAAATGCACTTC [TGCATGCA_site561],10.6
10,CTATAATATTAGTGCACACACAAAAATGTACTAAAC [CACACA_site6442],10.6
11,ATTGTATATGTATATGCACACAATATATGTACTTAT [CACACA_site2611],9.66
12,AGAGGTAGAGAGAAAACATGCATAATGATTTTCATA [TGCATGCA_site958],6.1
13,TATGTGTGCAAAAACTGTACACATTAAAGGTATATA [XGTACX_site7627],10.3
14,TGATTCACTATAGTAGTGCATATTATATATATATAT [GTGCAC_site9975],9.23
15,TATATACATATATATACACACATATATATATTTTAT [CACACA_site3788],6.65
16,TATGTGCACCCATATACACACACAAATACAATGATA [CACACA_site8295],10.7
17,ATATATAAACTGAAGGGTACAATGAAAAAAGAACTT [XGTACX_site7219],6.81
18,TCCTATATCACAAATGTGCACAGAAAAAAAAAATAT,11
19,AAATATTATAATAATTGTACTATATATACAGTTATT [XGTACX_site1963],6.39
20,ATTTTTATATAATGAACACACATATTATATCATTTA [CACACA_site1572],6.51
21,TTTATTTTAACTTGTTCACACATTTGAATAAATAAA [CACACA_site5064],6.3
22,TAAATTATAACGTGCACACATATTTAAAATGAAATG [CACACA_site2820],10
23,ATGGTGCAACATTATGCACACCGTTAAATAACTAAT [CACACA_site9280],11.7

row,Sequence,gcPBM binding intensity (ln)
1,AAAAAAAAAAAAAAATGTACATATATATATTATAAA [XGTACX_site518],6.33
2,AATAATAAAAAAAGTGCACACACATAATATATATAT [CACACA_site9100],8.79
3,ATAACTAAATGATATTGTACAAAATAATTATATATT [XGTACX_site1331],6.38
4,CGTATGTGCGGACATGCATGCAATATACAAGAAAAA [TGCATGCA_site145],7.01
5,TTTTGTACATCTTTTGCACACGTAATGTTATTATAA [CACACA_site1259],10.6
6,GATAATGAATGATGCACACTAAAAATATTCTACAAC [CACACA_site3622],8.94
7,TATTTTGAAAAAGTTGCACACAAAATTTAAAAAAAA [CACACA_site8470],9.29
8,TTTTTCTTTATTAGCACACATAATATTATATATGTG [CACACA_site2629],7.1
9,CAAAATATTTTTATAACACACATATATATAATGTGC [CACACA_site4767],6.52
10,AAAATAAATAAATACACACACACGAATATATATATA [CACACA_site1683],8.57
11,CAGTTGTTAATTTGTGTGCACCAAATATTATACATA,10.5
12,CCTCTTAATATGTGCACACTAAATTATAACATAATT [CACACA_site3259],11.3
13,AATTAATGGCTAAAGGTGCACAATATATATATTACA,9.84
14,AAAAAAAAATTAAACATACACACGTTACTATTTTTA [CACACA_site1687],6.29
15,TGTTTATCATATTTGTGTCCTCATTTTTTAGTATCA [XGTACX_site947],6.62
16,ATTGAATTCCAACTGGTGCACCAGTAAGATTGAAAA [GTGCAC_site9895],10.1
17,CCATATCTTTTTTGCACACACTACAATAAAACAAAA [CACACA_site4995],10.6
18,GGATTTATTTTATATACACACATACCTATATTTATA [CACACA_site7084],6.84
19,TTTATATATAAATATATATATATATATATATATATA [TGCATGCA_negctrl_site121],9.28
20,CCATTTTAAATATGCACACAGATGCACTAACCCATT [CACACA_site1883],9.9
21,TGAATATTTATACATGCACACTAAAATAAAGAATCT [CACACA_site5351],8.07
22,TGCATAAATTTATGCACACATAAAAAAAAAAAAAAA [CACACA_site2923],10.4
